PubChem BioAssay AID504941 (Broad Institute, 2011)
The campaign covered roughly 1,200 compounds. About 170 (14%) were called active. No rule for the calls is given here. These entries were drawn from the full list. Measured potencies and affinities stand elsewhere.

Assay: E. coli Tat export inhibitors, dose response, cherry-pick, set 2, plate reader (AID 504941)
Details: E. coli Tat transport reporter; series mostly up to 38 µM

outcome, inactive:
CN(CC(=O)NCCN1CCOCC1)S(=O)(=O)c1ccc(Cl)cc1
COc1ccc(OC)c(NC(=O)NCc2cccnc2)c1
Cc1cc(=O)[nH]c(Sc2c(-c3ccccc3)c3ccccc3[nH]c2=O)n1
CN1CCN(c2cc3c(cc2F)c(=O)c(C(=O)O)cn3CCF)CC1
CC(C(=O)NC1CCCC1)N1CCN(S(=O)(=O)c2ccc(C(C)(C)C)cc2)CC1 (stereo not given)
Cc1ccc(S(=O)(=O)N2CCC(C(=O)Nc3nnc(C)s3)CC2)cc1
O=C(CCSc1nnc(-c2ccco2)o1)N1CCOCC1
CCc1ccc(-c2cc(C(=O)Nc3ccc(S(=O)(=O)NC(C)=O)cc3)c3ccccc3n2)cc1
CC(=O)c1ccc(NC(=O)C2CCCN2S(=O)(=O)c2cccc3cccnc23)cc1 (stereo not given)
CN(c1ccccc1)S(=O)(=O)c1cccc(NC(=O)CN2C(=O)NC3(CCCC3)C2=O)c1
CC1(C)C2CCC1(C)C(NC(=O)/C=C/c1ccccc1)C2 (stereo not given)
COc1ccccc1NC(=S)NC(=O)C(C)C
COc1ccc(Nc2nc3ccccc3nc2-n2nc(C)cc2C)cc1
COc1cc(NC(=O)C2CCCCC2)c(OC)cc1NC(=O)c1ccco1
Cc1ccc(-c2cc(C(F)F)n3ncc(C(=O)Nc4ccc(S(=O)(=O)Nc5ccccc5C)cc4)c3n2)cc1
Oc1c(Cl)cc(Cl)cc1C1Nc2ccccc2-n2cccc21 (stereo not given)
O=C(Nc1ccc2c(c1)OCCO2)C1CCCN(S(=O)(=O)c2cccnc2)C1 (stereo not given)
O=C(c1cccnc1)C1CCCN(Cc2nc(Cc3ccccc3)no2)C1 (stereo not given)
CN1CCN(c2ccc(S(=O)(=O)N3CCCCC3)cc2NC(=O)c2cccc([N+](=O)[O-])c2)CC1
COc1c2ccoc2nc2c(OC)c(OC[C@@H](O)C(C)(C)O)ccc12
Cc1ccnc(SCC(=O)c2cccs2)n1
CC(=O)c1cc(CN2CCN(C3CCCCC3)C(CCO)C2)cs1 (stereo not given)
O=C1/C(=C/c2cccnc2)Oc2cc(OS(=O)(=O)c3ccccc3)ccc21
COc1cccc(NC(=O)c2cccc(C(=O)Nc3cccc(OC)c3)n2)c1
Cc1ccc(S(=O)(=O)NC(C)(C)CSc2nnc(Nc3ccccc3)s2)cc1
CN1CCC(=NNC(=O)C(=O)Nc2cccc(Br)c2)CC1
Cc1ccc(C)c(NC(=O)CN(C)C(=O)c2cccc(S(=O)(=O)N(C)C)c2)c1
Cc1ncc(CN2CCN(CCC(C)C)C(CCO)C2)s1 (stereo not given)
COc1ccc(C(=O)NC2(C(F)(F)F)C(=O)Nc3c2c(=O)[nH]c(=O)n3CCc2ccc(OC)c(OC)c2)cc1 (stereo not given)
CC(C)OCC(O)CN1CCN(CC(O)COc2ccc3c(c2)OCO3)CC1 (stereo not given)
CCCCN(C)C(=O)c1cc2cc([N+](=O)[O-])cc(OC)c2oc1=O
Cc1cccc(N(CC(=O)NC2CCCC2)C(=O)CCCC(=O)Nc2ccccn2)c1
CCCCn1c(N)c(N(CCOC)C(=O)COC(=O)C(C)Oc2ccc(Cl)cc2)c(=O)[nH]c1=O (stereo not given)
O=C(Nc1nnc(S(=O)(=O)N2CCCCCC2)s1)c1ccccc1Br
C=CCn1c(SCC(=O)NCc2ccc3c(c2)OCO3)nnc1-c1cccnc1
COC(=O)C[C@H]1c2cc(F)cc(F)c2S(=O)(=O)N1C1CCN(Cc2ccccc2)CC1
NC(=O)C1CCN(C(=O)c2ccco2)CC1
NC(=O)C1CCN(C(=O)CSc2nc3ccccc3o2)CC1
O=C(CCSc1ccccc1)N1CCN(C(=O)c2ccco2)CC1
O=C(CCc1nc2cccnc2n1Cc1ccccc1)N1CCOCC1
CN(Cc1ccccc1)c1ncnc2sccc12
COC(=O)c1sccc1NC(=O)c1ccc2c(c1)OCO2
Cc1ccccc1C(=O)N1CCC(C(=O)Nc2ccccc2Cl)CC1
Cc1ccccc1C(=O)N1CCN(c2ccc(NC(=S)NC(=O)c3cccs3)cc2)CC1
O=C(CC1SCCNC1=O)Nc1cccc(Cl)c1 (stereo not given)
COc1cccc(CN2CCN(Cc3cc(OC)c(OC)cc3[N+](=O)[O-])CC2)c1
COc1ccc(CCN2C(=O)CC(NNC(=O)c3ccc(F)cc3)C2=O)cc1OC (stereo not given)
Cc1cc(C(=O)NNC(=O)c2ccc(F)cc2)c(C)s1
Cc1nc(Cl)c(C(=O)NCc2ccccc2)c(C)c1Cl
Cc1nn(Cc2ccccc2)c(C)c1NC(=O)c1noc2c1CCc1ccccc1-2
CCOc1cccc(=O)c2c(C)n(-c3ccc(C(=O)O)cc3)c(C)c12
O=C(CCCc1ccccc1)Nc1ccc2c(c1)OCCO2
O=C(O)CC(NCc1ccco1)C(=O)OCCc1ccccc1 (stereo not given)
Cc1cc(C)c2oc(=O)cc(CN3CCN(Cc4ccc5c(c4)OCO5)CC3)c2c1
C[C@H]1NC(=O)[C@@]2(C)[C@@H](c3ccccc3)[C@H]3COc4ccccc4[C@H]3N2C1=O
CCOC(=O)[C@H]1[C@H]2COc3ccc(Cl)cc3[C@@H]2N2C(=O)[C@H](C)NC(=O)[C@@]12C
CC(=O)c1c(C)[nH]c(C(=O)CSc2nnc3ccccn23)c1C
CC(=O)Oc1ccc2c(c1)OC(c1ccccc1)CC21CC(C)(C)NC(=S)N1 (stereo not given)
C=CCC[C@H](Cc1ccc(F)cc1)C(=O)OC[C@@H](C)NC(=O)[C@H](CC=C)CC(=O)NCCO
Nc1nc2n(n1)C(c1cccc(Br)c1)CC(c1ccccc1)N2 (stereo not given)
CC(Oc1ccc2c(-c3ccccc3)cc(=O)oc2c1)C(=O)NCCCN1CCOCC1 (stereo not given)
COc1ccccc1N1CCN(CC(=O)Nc2ccc3c(c2)OCCO3)CC1
COc1cccc(CNC(=O)CN2C(=O)CCSc3ccc(S(=O)(=O)N4CCCC4)cc32)c1
Cc1ccc(NC(=S)NCCC2=CCCCC2)cc1
O=C(NCc1ccccc1)c1ccc(CS(=O)(=O)c2ccccc2)o1
CCC1CCCCN1Cc1nc2c(c(=O)n(C)c(=O)n2C)n1CCCc1ccccc1 (stereo not given)
Cc1onc(C(=O)NCc2ccc(F)cc2)c1[N+](=O)[O-]
O=C(CCC1CCCCC1)NCCN1CCOCC1
COCCCN=C(c1ccco1)n1c(=S)nc(-c2ccco2)n(CCCOC)c1=S
O=C(CN1CCC(c2nc3ccccc3s2)CC1)NCc1cccs1
O=C(Nc1ccc(C(=O)O)cc1)/C(=C\C=C\c1ccccc1)NC(=O)c1ccccc1Br
O=C(Nc1cc(S(=O)(=O)N2CCOCC2)ccc1N1CCCC1)c1ccc(Cl)cc1
Cc1cc(Oc2nc3c(C)cccn3c(=O)c2/C=C(\C#N)S(=O)(=O)c2ccc(Cl)cc2)ccc1Cl
CCOC(=O)C1=C(C)Nc2ncnn2C1c1cc(Br)ccc1F (stereo not given)
COc1ccc(NC(=O)C2CCN(Cc3cnn(-c4ccccc4)c3-n3cccc3)CC2)cc1OC
Cc1ccn(C(=O)c2ccc(NC(=O)C3CC3)cc2)n1
O=C(CSc1cccc2cccnc12)N/N=C/c1ccncc1
Clc1ccccc1CSc1nnc(-c2cccnc2)n1Cc1ccco1
CCN(CC)CC(=O)Nc1ccc(C)cc1C(=O)c1ccccc1
COc1ccccc1NC(=O)NCCCCc1ccccc1
COc1ccc(CCNCC(O)COc2c(C)cccc2C)cc1OC (stereo not given)
COCCNc1nc(N)c([N+](=O)[O-])c(NCC2CCCO2)n1 (stereo not given)
CCOC(=O)c1sc(-c2ccccc2)cc1NC(=O)Nc1ccc([N+](=O)[O-])cc1
O=C1c2cccc3cccc(c23)C(=O)N1CC1CCN(CC(O)COc2ccc3ccccc3c2)CC1 (stereo not given)
Cc1cccc(OCC(O)Cn2c(=N)n(CCN3CCOCC3)c3ccccc32)c1 (stereo not given)
COC(=O)COc1cccc(NC(=O)c2cccc(C)c2)c1
CCCc1[nH]nc2c1C(c1ccc(OC(=O)c3ccco3)cc1)C(C#N)=C(N)O2 (stereo not given)
O=C1c2ccccc2NC(c2ccc(Cl)cc2Cl)N1O (stereo not given)
CCOc1cc(/C=N/NC(=O)C(=O)NCc2cccnc2)ccc1O
S=c1[nH]nc(-c2cccnc2)n1C1CCCCC1
O=S(=O)(NC1CCCCC1)c1ccc(Cl)s1
CCC(C)OC1OC(CO)C(O)C(O)C1NC(C)=O (stereo not given)
C[C@@H]1C(c2ccc(F)cc2)=NN(c2ccccc2)[C@H]1C(=O)N1CCOC1=O
CCN(CC)S(=O)(=O)N1CCC(C(=O)NC2CCCC2)CC1
O=C(Nc1ccccc1F)C1CCN(C(=O)Cc2ccccc2)CC1
CCOc1cc(C(=O)N2CCCN(C)CC2)cc(OCC)c1OCC
COC(=O)c1sc(NC(=O)CSc2nnnn2-c2ccc(C)cc2C)nc1C
CN1CC(c2ccccc2Cl)C2(COc3ccccc3C2=O)C12C(=O)Nc1ccccc12 (stereo not given)
CC1(C)c2ccccc2N2CC(=O)NC21/C=C/c1ccco1 (stereo not given)
CCc1ccc(C(=O)Nc2ccc(S(=O)(=O)Nc3nc(C)cc(C)n3)cc2)o1
Cc1ccc2nc(C(=O)O)c(C(=O)O)nc2c1
O=C(Cn1c(=O)oc2cc(S(=O)(=O)N3CCc4ccccc43)ccc21)N1CCCCC1
O=C(Cn1nnc(-c2ccccc2)n1)N/N=C/c1cccc([N+](=O)[O-])c1O
COc1ccccc1N(CC(=O)NC1CCCC1)C(=O)c1csnn1
Cc1cc(=O)oc2cc(OCC(=O)OCC(=O)N3CCc4ccccc43)ccc12
